The panel holds about 83,000 compounds, 20% with a hit somewhere; the sample as a whole holds those more often.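 Assay: single dose, 48 h. Readout: percent growth (0 = no net growth; negative = cell death). Active: <10.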 Active and inactive are the calls of the source.
Key:
Assay in all cases: NCI-60 one-dose screen, 48 h (100 = growth as untreated, 0 = no growth, -100 = all killed)
DU-145 prostate = settings: 10 µM unless noted
K-562 leukemia = settings: 10 µM unless noted
MALME-3M melanoma = settings: 10 µM unless noted
MDA-MB-231 breast = settings: 10 µM unless noted
RXF 393 renal = settings: 10 µM unless noted
SF-268 CNS = settings: 10 µM unless noted
SF-295 CNS = settings: 10 µM unless noted
SF-539 CNS = settings: 10 µM unless noted
UACC-257 melanoma = settings: 10 µM unless noted
M14 melanoma = settings: 10 µM unless noted
HCT-15 colon = settings: 10 µM unless noted
HT29 colon = settings: 10 µM unless noted
SNB-75 CNS = settings: 10 µM unless noted
SNB-19 CNS = settings: 10 µM unless noted
PC-3 prostate = settings: 10 µM unless noted
SK-MEL-5 melanoma = settings: 10 µM unless noted
UACC-62 melanoma = settings: 10 µM unless noted
LOX IMVI melanoma = settings: 10 µM
SK-MEL-28 melanoma = settings: 10 µM unless noted
U251 CNS = settings: 10 µM unless noted

Measured: growth

Oc1ccc2ccccc2c1CN1CCOCC1
inactive: DU-145 prostate 124% | K-562 leukemia 118% | MALME-3M melanoma 121% | MDA-MB-231 breast 109% | RXF 393 renal 128% | SF-268 CNS 102% | SF-295 CNS 110% | SF-539 CNS 81.4% | UACC-257 melanoma 120% | M14 melanoma 98% | HCT-15 colon 107% | HT29 colon 110% | SNB-75 CNS 95.6% | SNB-19 CNS 110% | PC-3 prostate 99.9% | SK-MEL-5 melanoma 113% | UACC-62 melanoma 111% | LOX IMVI melanoma 115% | SK-MEL-28 melanoma 107%

CCN1CCCC(N2c3ccccc3Sc3ccccc32)C1 (stereo unspecified)
inactive: DU-145 prostate 94.1% | K-562 leukemia 91.8% | MALME-3M melanoma 92.1% | MDA-MB-231 breast 76.5% | RXF 393 renal 104% | SF-268 CNS 103% | SF-295 CNS 107% | SF-539 CNS 103% | UACC-257 melanoma 104% | M14 melanoma 99.8% | HCT-15 colon 102% | HT29 colon 89.3% | SNB-75 CNS 92.8% | SNB-19 CNS 110% | U251 CNS 94.6% | SK-MEL-5 melanoma 97% | UACC-62 melanoma 104% | LOX IMVI melanoma 91.2% | SK-MEL-28 melanoma 105%

CCCCCC#CC(=O)O
inactive: DU-145 prostate 132% | K-562 leukemia 103% | MALME-3M melanoma 99.9% | MDA-MB-231 breast 110% | RXF 393 renal 125% | SF-268 CNS 110% | SF-295 CNS 103% | SF-539 CNS 103% | UACC-257 melanoma 104% | M14 melanoma 120% | HCT-15 colon 105% | HT29 colon 99.5% | SNB-75 CNS 99.7% | SNB-19 CNS 108% | U251 CNS 98.4% | SK-MEL-5 melanoma 111% | UACC-62 melanoma 104% | LOX IMVI melanoma 104% | SK-MEL-28 melanoma 113%

COC1OC(CO)C(OC)C(O)C1O (stereo unspecified)
inactive: DU-145 prostate 105% | K-562 leukemia 102% | MALME-3M melanoma 111% | MDA-MB-231 breast 111% | RXF 393 renal 99.4% | SF-268 CNS 95.7% | SF-295 CNS 96.7% | SF-539 CNS 99% | UACC-257 melanoma 106% | M14 melanoma 103% | HCT-15 colon 100% | HT29 colon 110% | SNB-75 CNS 103% | SNB-19 CNS 105% | PC-3 prostate 103% | SK-MEL-5 melanoma 103% | UACC-62 melanoma 96.2% | LOX IMVI melanoma 95.6% | SK-MEL-28 melanoma 95.9%

Cc1cc(C(=O)NN)c(C#N)c(=O)[nH]1
inactive: DU-145 prostate 106% | K-562 leukemia 116% | MALME-3M melanoma 103% | MDA-MB-231 breast 106% | RXF 393 renal 99.5% | SF-268 CNS 116% | SF-295 CNS 127% | SF-539 CNS 87.7% | UACC-257 melanoma 95.4% | M14 melanoma 100% | HCT-15 colon 105% | HT29 colon 124% | SNB-75 CNS 84.6% | SNB-19 CNS 95.3% | PC-3 prostate 91.1% | SK-MEL-5 melanoma 95.7% | UACC-62 melanoma 89.8% | LOX IMVI melanoma 97.7% | SK-MEL-28 melanoma 91.8%

O=c1[nH]c(=O)c2cc(Cl)cc(Cl)c2[nH]1
inactive: DU-145 prostate 136% | K-562 leukemia 106% | MALME-3M melanoma 116% | MDA-MB-231 breast 107% | RXF 393 renal 113% | SF-268 CNS 109% | SF-295 CNS 114% | SF-539 CNS 99.5% | UACC-257 melanoma 93% | M14 melanoma 102% | HCT-15 colon 107% | HT29 colon 106% | SNB-75 CNS 68.2% | SNB-19 CNS 95% | PC-3 prostate 93.7% | SK-MEL-5 melanoma 103% | UACC-62 melanoma 96.7% | LOX IMVI melanoma 120% | SK-MEL-28 melanoma 124%

O=C(NCc1ccco1)Nc1cccc2c(NC(=O)NCc3ccco3)cccc12
inactive: DU-145 prostate 53% [100 µM] | K-562 leukemia 32.9% [100 µM] | MALME-3M melanoma 111% [100 µM] | MDA-MB-231 breast 97.9% [100 µM] | RXF 393 renal 117% [100 µM] | SF-268 CNS 96.3% [100 µM] | SF-295 CNS 84.1% [100 µM] | SF-539 CNS 30.2% [100 µM] | UACC-257 melanoma 112% [100 µM] | M14 melanoma 66.3% [100 µM] | HCT-15 colon 99.2% [100 µM] | HT29 colon 55.2% [100 µM] | SNB-75 CNS 49.7% [100 µM] | SNB-19 CNS 52.6% [100 µM] | U251 CNS 64.8% [100 µM] | SK-MEL-5 melanoma 90% [100 µM] | UACC-62 melanoma 96.6% [100 µM] | SK-MEL-28 melanoma 91.3% [100 µM]

Nc1ccn(C2OC(CO)C(O)C2F)c(=O)n1 (stereo unspecified)
inactive: DU-145 prostate 89.4% | K-562 leukemia 83.7% | MALME-3M melanoma 73% | MDA-MB-231 breast 89.2% | RXF 393 renal 100% | SF-268 CNS 86.3% | SF-295 CNS 98.6% | SF-539 CNS 92.2% | UACC-257 melanoma 95.1% | M14 melanoma 65.4% | HCT-15 colon 95.8% | HT29 colon 79% | SNB-75 CNS 79.5% | SNB-19 CNS 90.5% | U251 CNS 78.6% | SK-MEL-5 melanoma 92.5% | UACC-62 melanoma 77.7% | LOX IMVI melanoma 79.6% | SK-MEL-28 melanoma 60.5%

COc1nc2ccccc2s1
inactive: DU-145 prostate 110% | K-562 leukemia 102% | MALME-3M melanoma 111% | MDA-MB-231 breast 115% | RXF 393 renal 118% | SF-268 CNS 101% | SF-295 CNS 113% | SF-539 CNS 90.7% | UACC-257 melanoma 84.8% | M14 melanoma 93.5% | HCT-15 colon 98% | HT29 colon 102% | SNB-75 CNS 81% | SNB-19 CNS 110% | U251 CNS 108% | SK-MEL-5 melanoma 97.5% | UACC-62 melanoma 103% | LOX IMVI melanoma 82.1% | SK-MEL-28 melanoma 100%

O=C(N/N=C\c1ccc(Cl)cc1Cl)c1ccncc1
inactive: DU-145 prostate 111% | K-562 leukemia 96.7% | MALME-3M melanoma 99.1% | MDA-MB-231 breast 98.9% | RXF 393 renal 118% | SF-268 CNS 98.7% | SF-295 CNS 103% | SF-539 CNS 105% | UACC-257 melanoma 104% | M14 melanoma 100% | HCT-15 colon 102% | HT29 colon 90.1% | SNB-75 CNS 77.4% | SNB-19 CNS 92.8% | U251 CNS 92.7% | SK-MEL-5 melanoma 98.9% | UACC-62 melanoma 106% | LOX IMVI melanoma 85.4% | SK-MEL-28 melanoma 103%

CC(=O)NC(CCc1ccc(Cl)c(Cl)c1)c1cccc(O)c(=O)c1 (stereo unspecified)
active: MALME-3M melanoma -17.9% | SF-268 CNS 8.61% | SF-295 CNS -22.2% | SF-539 CNS 2.57% | UACC-257 melanoma -11% | M14 melanoma -44.2% | SK-MEL-5 melanoma -31.8% | UACC-62 melanoma -57.7% | LOX IMVI melanoma -2.69%
inactive: DU-145 prostate 16.6% | K-562 leukemia 11.2% | MDA-MB-231 breast 28.3% | RXF 393 renal 18.6% | HCT-15 colon 29.9% | HT29 colon 27.6% | SNB-75 CNS 18.7% | SNB-19 CNS 23.7% | U251 CNS 13.7% | SK-MEL-28 melanoma 19.5%

Clc1cccc(Cl)c1CSc1nc2ccccc2n2cccc12
inactive: DU-145 prostate 92.8% | K-562 leukemia 89% | MALME-3M melanoma 91.4% | MDA-MB-231 breast 98.2% | RXF 393 renal 97.6% | SF-268 CNS 96.9% | SF-295 CNS 98% | SF-539 CNS 102% | UACC-257 melanoma 95.6% | M14 melanoma 94.1% | HCT-15 colon 68.2% | HT29 colon 79.6% | SNB-75 CNS 86.5% | SNB-19 CNS 105% | PC-3 prostate 96.5% | SK-MEL-5 melanoma 103% | UACC-62 melanoma 96.3% | LOX IMVI melanoma 96.4% | SK-MEL-28 melanoma 103%

Clc1ccc(/C=C/c2ccccn2)cc1
inactive: DU-145 prostate 109% | K-562 leukemia 107% | MALME-3M melanoma 108% | MDA-MB-231 breast 98.9% | RXF 393 renal 116% | SF-268 CNS 91.3% | SF-295 CNS 100% | SF-539 CNS 94.2% | UACC-257 melanoma 103% | M14 melanoma 101% | HCT-15 colon 89.5% | HT29 colon 111% | SNB-75 CNS 72.5% | SNB-19 CNS 96.3% | PC-3 prostate 81.4% | SK-MEL-5 melanoma 101% | UACC-62 melanoma 106% | LOX IMVI melanoma 98.6% | SK-MEL-28 melanoma 99%

CC1CCC(C(C)(C)[N+](C)(C)C)CC1 (stereo unspecified)
inactive: DU-145 prostate 102% | K-562 leukemia 116% | MALME-3M melanoma 96.1% | MDA-MB-231 breast 103% | RXF 393 renal 111% | SF-268 CNS 95.8% | SF-295 CNS 101% | SF-539 CNS 96% | UACC-257 melanoma 99.6% | M14 melanoma 98.1% | HCT-15 colon 98.1% | HT29 colon 97.8% | SNB-75 CNS 89% | SNB-19 CNS 101% | PC-3 prostate 96.9% | SK-MEL-5 melanoma 103% | UACC-62 melanoma 104% | LOX IMVI melanoma 102%

O=C(OC1CCCC1)c1ccccc1Cl
inactive: DU-145 prostate 109% | K-562 leukemia 106% | MALME-3M melanoma 102% | MDA-MB-231 breast 97.3% | RXF 393 renal 112% | SF-268 CNS 104% | SF-295 CNS 100% | SF-539 CNS 98.6% | UACC-257 melanoma 109% | M14 melanoma 101% | HCT-15 colon 111% | HT29 colon 105% | SNB-75 CNS 90.3% | SNB-19 CNS 105% | PC-3 prostate 95.7% | SK-MEL-5 melanoma 108% | UACC-62 melanoma 99.2% | LOX IMVI melanoma 97% | SK-MEL-28 melanoma 107%

O=C1CSc2ccccc2N1
inactive: DU-145 prostate 116% | K-562 leukemia 122% | MALME-3M melanoma 108% | MDA-MB-231 breast 115% | RXF 393 renal 120% | SF-268 CNS 104% | SF-295 CNS 110% | SF-539 CNS 129% | UACC-257 melanoma 101% | M14 melanoma 113% | HCT-15 colon 118% | HT29 colon 100% | SNB-75 CNS 76.2% | SNB-19 CNS 96.3% | U251 CNS 96.7% | SK-MEL-5 melanoma 109% | UACC-62 melanoma 106% | LOX IMVI melanoma 88% | SK-MEL-28 melanoma 105%

CCC(C)C1CCC(O)CC1 (stereo unspecified)
inactive: DU-145 prostate 101% | K-562 leukemia 99.2% | MALME-3M melanoma 32.8% | MDA-MB-231 breast 112% | RXF 393 renal 108% | SF-268 CNS 99.3% | SF-295 CNS 105% | SF-539 CNS 94.8% | UACC-257 melanoma 103% | M14 melanoma 99% | HCT-15 colon 104% | HT29 colon 105% | SNB-75 CNS 91.7% | SNB-19 CNS 112% | U251 CNS 98.8% | PC-3 prostate 100% | UACC-62 melanoma 104% | LOX IMVI melanoma 101% | SK-MEL-28 melanoma 106%

From PubChem BioAssay (NCI)
